Source: PubChem BioAssay AID504616 (Sanford-Burnham Center for Chemical Genomics, 2011)
The list shows a part of the results. Values without a mark were called inactive.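 The calls were made as follows: active = mean activity change at or below -40% when tested at 20 µM; inactive = the rest.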

Assay: detection-step artefacts after finished caspase reaction – biochemical, fluorescence, Rh110, 20 µM, artefact control for Apaf-1 activator project, confirmation (AID 504616)
Conditions: quenched caspase reaction, Ex480/Em540, at 20 µM

Row | SMILES | fluorescence interference (activity change) [%]
1 | CC(C)OCCCNC(=S)N1CCC(C(=O)c2ccc3c(c2)OCCO3)CC1 | 3.57
2 | C=CC1=C(C(=O)O)N2C(=O)[C@@H](NC(=O)/C(=N/OCC(=O)O)c3csc(N)n3)[C@H]2SC1 | 3.12
3 | COc1cc(C(=O)NCc2nnc(SCC(=O)Nc3nc4ccc(C)cc4s3)o2)cc(OC)c1OC | -5.21
4 | CC(=O)NC(=S)NNC(=O)c1ccc(Br)cc1 | -5.11
5 | CCOCCCNC(=O)c1c[nH]c2cc(C)ccc2c1=O | 8.21
6 | O=C(CSc1ccc(-c2ccc(-n3cccn3)cc2)nn1)Nc1ccc([N+](=O)[O-])cc1 | 2.63
7 | CCOCCc1c(O)nc(SCC(=O)NCc2ccco2)[nH]c1=O | -8.32
8 | C=CCNC(=O)c1ccc(C)c(Br)c1 | 10.4
9 | Cc1ccc(S(=O)(=O)N2CCOCC2)cc1C(=O)NC(=S)N(Cc1ccccc1)C(C)C | 3.5
10 | Clc1cccc(-c2nc3nc4ccccc4nc3n2Cc2ccco2)c1 | 6.33
11 | COc1cccc(C(=O)Nc2ccc(N3CCCC3)cc2)c1 | 2.88
12 | N#CC1(C#N)C(C(=O)C23CC4CC(CC(C4)C2)C3)C12CCOCC2 (stereo unspecified) | -0.76
13 | O=C(Nc1cccc(-c2nc3ccccc3[nH]2)c1)c1ccc(C(=O)Nc2cccc(-c3nc4ccccc4[nH]3)c2)cc1 | 7.06
14 | CN(C)S(=O)(=O)c1ccc(C(=O)NCCN=C2NS(=O)(=O)c3ccccc32)cc1 | 8.9
15 | Cc1nn(CC(=O)Nc2ccc(C#N)cc2)c(C)c1[N+](=O)[O-] | -2.47
16 | O=[N+]([O-])c1ccc2nc(-c3ccccn3)[nH]c2c1 | 5.13
17 | CC(=O)CCC(=O)c1ccc2ccccc2c1 | 15
18 | CCCC(=O)Nc1nc2ccc(NC(=O)c3c(F)c(F)c(OC)c(F)c3F)cc2s1 | 7.74
19 | COc1ccc(S(=O)(=O)N2CCCCC2)cc1NC(=O)c1cc([N+](=O)[O-])ccc1N1CCOCC1 | 4.4
20 | Cc1ccc(Nc2nc(CSc3nnc(-c4ccncc4)n3-c3ccccc3C)cs2)cc1 | 11.6
21 | Cc1ccc(S(=O)(=O)c2c(N)n(C)c3nc4ccccc4nc23)cc1 | -4.76
